# In the supplement of paper PMC8975748:
# Counter-ions that a name gives are not always drawn.
# Tested on: Saccharomyces cerevisiae BY4741 SeMeCo community
# Assay: z-score of subpopulation abundance vs DMSO median, subpopulation auxotrophic for LU; higher = larger share of this subpopulation than in DMSO controls
# Details: 10 µM; 24 h; SM minimal medium; subpopulation (auxotrophy): LU
# Procedure: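 Fluorescent four-plasmid SeMeCo (self-establishing metabolically cooperating S. cerevisiae BY4741 community; plasmids pH-mRuby2, pL-mWasabi, pU-eCFP, pM-TagRFP657) was grown 24 h in minimal SM medium with each Selleck FDA-approved drug at 10 µM in 384-well plates. Cells were fixed and imaged by high-content confocal microscopy. For each auxotrophic subpopulation (and the prototroph), a z-score gives the deviation from the DMSO vehicle-control population median.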
row,Structure (SMILES),z-score of subpopulation abundance
1,NCCc1c[nH]c2ccc(O)cc12 [Serotonin HCl],-0.51
2,CC(C)(O)C(Cl)(Cl)Cl [Chlorobutanol],0.52
3,CN1[C@@H]2CC[C@H]1C[C@@H](OC(=O)[C@H](CO)c1ccccc1)C2 [Hyoscyamine],0.31
4,C=C[C@H]1CN2CC[C@H]1C[C@H]2[C@H](O)c1ccnc2ccccc12 [Cinchonidine],0.59
5,N[C@@H]1C[C@H]1c1ccccc1 [Tranylcypromine (2-PCPA) HCl],-0.31
6,C[N+](C)(C)CCCCCCCCCC[N+](C)(C)C [Decamethonium Bromide],-0.59
7,COc1cc2c(cc1OC)C1CC(=O)C(CC(C)C)CN1CC2 (stereo not given) [Tetrabenazine (Xenazine)],-0.11
8,O=C(O[C@H]1C[N+]2(CCCOc3ccccc3)CCC1CC2)C(O)(c1cccs1)c1cccs1 [Aclidinium Bromide],0.07
9,CC1(C)SC2C(N)C(=O)N2C1C(=O)O (stereo not given) [6-Aminopenicillanic acid],0.32
10,CC(=O)O[C@H]1C[C@@H]2CC[C@@H]3[C@H](CC[C@@]4(C)[C@H]3C[C@H]([N+]3(C)CCCCC3)[C@@H]4OC(C)=O)[C@@]2(C)C[C@@H]1[N+]1(C)CCCCC1 [Pancuronium dibromide],0.2
11,COc1ccc2c(c1)[C@]13CCCC[C@@H]1[C@H](C2)N(C)CC3 [Dextromethorphan hydrobromide hydrate],0.05
12,CC[C@H]1[C@@H]2C[C@H]3[C@@H]4N(C)c5ccccc5[C@]45C[C@@H]([C@@H]2[C@H]5O)N3[C@@H]1O [Ajmaline],-0.26
13,CN(C)[C@@H]1C(=O)C(C(N)=O)=C(O)[C@@]2(O)C(=O)C3=C(O)c4c(O)ccc(Cl)c4[C@@](C)(O)[C@H]3C[C@@H]12 [Chlortetracycline HCl],-0.72
14,COc1ccc(C(CN(C)C)C2(O)CCCCC2)cc1 (stereo not given) [Venlafaxine HCl],-0.06
15,CN1[C@@H]2C[C@@H](OC(=O)[C@H](CO)c3ccccc3)C[C@H]1[C@@H]1O[C@@H]12 [Scopolamine HBr trihydrate],-0.6
16,C=CC[C@]1(O)CC[C@H]2[C@@H]3CCC4=CC(=O)CCC4=C3C=C[C@@]21C [Altrenogest],-0.55
17,CC[C@@]1(O)C(=O)OCc2c1cc1n(c2=O)Cc2cc3ccccc3nc2-1 [Camptothecin],-0.54
18,COc1ccc2[nH]cc(CCN)c2c1 [5-Methoxytryptamine],1.01
19,C[C@H]1O[C@H](O[C@H]2[C@H](O)[C@@H](O)[C@@H](O)[C@H](O)[C@@H]2O)[C@@H](N)C[C@@H]1NC(=N)C(=O)O [Kasugamycin hydrochloride],0.49
20,CCN1CC2(OC(=O)c3ccccc3NC(C)=O)CCC(OC)C34C1C(CC23)C1(O)CC(OC)C2CC4C1(O)C2OC (stereo not given) [Lappaconitine],0.55

row,Structure (SMILES),z-score of subpopulation abundance
1,CC(=O)OCC1=C(C(=O)O)N2C(=O)C(N)C2SC1 (stereo not given) [7-Aminocephalosporanic acid],0.09
2,Oc1cccc2cccnc12 [8-Hydroxyquinoline],-0.63
3,CCN(C)C(=O)Oc1cccc([C@H](C)N(C)C)c1 [Rivastigmine],-1.09
4,Nc1nc(N)nc(NC2CC2)n1 [Cyromazine],0.73
5,CC(NC(C)(C)C)C(=O)c1cccc(Cl)c1 (stereo not given) [Amfebutamone (Bupropion) HCl],0.12
6,O=C(O[C@H]1C[C@H]2CC[C@@H](C1)[N+]21CCCC1)C(O)(c1ccccc1)c1ccccc1 [Trospium chloride],-0.24
7,N#Cc1nn(-c2c(Cl)cc(C(F)(F)F)cc2Cl)c(N)c1[S+]([O-])C(F)(F)F (stereo not given) [Fipronil],0.06
8,C[N+]1(C)[C@@H]2C[C@@H](OC(=O)[C@H](CO)c3ccccc3)C[C@H]1[C@@H]1O[C@@H]12 [Methscopolamine],0.27
9,COc1ccc(C(CN(C)C)C2(O)CCCCC2)cc1 (stereo not given) [Venlafaxine],0.97
10,CN(C)C(=O)Oc1ccc[n+](C)c1 [Pyridostigmine Bromide],0.57
11,C[C@@H]1O[C@@H](O[C@H]2C[C@@H](O)[C@]3(CO)[C@H]4[C@H](O)C[C@]5(C)[C@@H](C6=CC(=O)OC6)CC[C@]5(O)[C@@H]4CC[C@]3(O)C2)[C@H](O)[C@H](O)[C@H]1O [Ouabain],-0.53
12,CN1C(=O)COc2c(C(=O)NC3CN4CCC3CC4)cc(Cl)cc21 (stereo not given) [Azasetron HCl],-0.43
13,O=c1cccc2n1C[C@@H]1CNC[C@H]2C1 [Cytisine],0.11
14,"NCC(O)c1ccc(O)cc1 (racemic) [(+,-)-Octopamine HCl]",-0.38
15,CCC1=C[C@H]2CN3CCc4c([nH]c5ccccc45)[C@](C(=O)OC)(C2)[C@H]13 [Catharanthine],-0.64
16,CN1c2ccccc2C(NCCCCCCC(=O)O)c2ccc(Cl)cc2S1(=O)=O (stereo not given) [Tianeptine sodium],-0.24
17,C#C[C@]1(O)C=C[C@H]2[C@@H]3CCC4=CC(=O)CC[C@@H]4[C@H]3CC[C@@]21CC [Gestodene],-0.97
18,O=[N+]([O-])C(Br)(CO)CO [Bronopol],0.26
19,COC(=O)C1=CCCN(C)C1 [Arecoline HBr],0.1
20,CNC1CC(N)C(O)C(OC2OC(CO)C(O)C3OC4(OC(C(N)CO)C(O)C(O)C4O)OC23)C1O (stereo not given) [Hygromycin B],0.34
